From PubChem BioAssay
Several values for one entry are separate records, joined by “and”; a condition that tells them apart may be missing. Equal values may be shown once. Activity calls are given as the source filed them.

Key:
[1] = anti-His antibody binders, primary screen, artefact control for SMM control protein annotation, biochemical, small-molecule microarray, 635 nm fluorescence (AID 1128); conditions: anti-His Alexa647 antibody binding, higher = more signal;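 note: score merges feature fluorescence with signal-to-noise for each printed compound spot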
[2] = test system: Human papillomavirus type 1a E7 protein (residues 1-88); experiment: HPV1a E7 small-molecule binders, primary screen, biochemical, small-molecule microarray, residues 1-88, 635 nm (AID 1129); conditions: small-molecule microarray binding, fluorescence 635 nm; higher = more signal
[3] = molecular target: Focal adhesion kinase 1 (Homo sapiens) (UniProt Q05397); experiment: small-molecule microarray binders of FAK, primary screen, biochemical, 635/667 nm fluorescence, BSA, DTT (AID 1130); conditions: PTK2 binding, 635 nm fluorescence, higher = more signal;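 note: composite of spot emission at 667 nm and signal to noise over triplicate slides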
[4] = test system: Fibrinogen (Alexa647-labelled); experiment: fibrinogen binders on compound microarrays, profiling panel, artefact control for SMM control-protein annotation, biochemical, small-molecule microarray, 635/667 nm fluorescence (AID 1131); conditions: fibrinogen-A647 binding fluorescence, higher = more signal;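 note: z-score merges 667 nm fluorescence with per-spot signal-to-noise over triplicate slides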
[5] = molecular target: Follistatin (Homo sapiens) (UniProt P19883); experiment: follistatin binders on small-molecule microarrays, primary screen, biochemical, small-molecule microarray, 635/667 nm fluorescence (AID 1132); conditions: FST binding, 635 nm fluorescence, higher = more signal
[6] = molecular target: Fibroblast growth factor 2 (Homo sapiens) (UniProt P09038); experiment: FGF2 binders on small-molecule microarrays, primary screen, biochemical, small-molecule microarray, 635/667 nm fluorescence (AID 1133); conditions: small-molecule microarray binding, FGF2, fluorescence 635/667; higher = more signal
[7] = mitochondrial membrane potential change in A549 cells, profiling panel, cell-based, JC-1 fluorescence, basal, 24 h, 100 nL (AID 1138); conditions: higher = more signal;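 note: A549 lung adenocarcinoma cells under basal conditions with no added stimulus; test concentration not given here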
Lefty1 = Lefty1 binders on small-molecule microarrays, primary screen, biochemical, small-molecule microarray, 635/667 nm fluorescence (AID 1139); conditions: small-molecule microarray binding, fluorescence 635/667; higher = more signal
[8] = test system: wheat germ agglutinin (Triticum aestivum), Alexa647-labelled; experiment: wheat germ agglutinin binders on compound microarrays, profiling panel, artefact control for SMM control-protein annotation, biochemical, small-molecule microarray, 635/667 nm fluorescence (AID 1140); conditions: WGA-A647 binding, 635 nm fluorescence, higher = more signal;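 note: score merges 667 nm feature emission with signal to noise over triplicate slides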
[9] = molecular target: Luciferin 4-monooxygenase (Photinus pyralis) (UniProt P08659); experiment: firefly luciferase enzyme inhibitors, primary screen, biochemical, luminescence, purified enzyme, 2006 set (AID 1141); conditions: SteadyGlo luminescence, 30 min, higher = more signal, called active from +8 up or from −8 down;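 note: cell-free assay with purified firefly luciferase at 100 ng per well in PBS; test concentration not given here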
Sequence of Luciferin 4-monooxygenase (Photinus pyralis) (P08659 whole entry, looked up): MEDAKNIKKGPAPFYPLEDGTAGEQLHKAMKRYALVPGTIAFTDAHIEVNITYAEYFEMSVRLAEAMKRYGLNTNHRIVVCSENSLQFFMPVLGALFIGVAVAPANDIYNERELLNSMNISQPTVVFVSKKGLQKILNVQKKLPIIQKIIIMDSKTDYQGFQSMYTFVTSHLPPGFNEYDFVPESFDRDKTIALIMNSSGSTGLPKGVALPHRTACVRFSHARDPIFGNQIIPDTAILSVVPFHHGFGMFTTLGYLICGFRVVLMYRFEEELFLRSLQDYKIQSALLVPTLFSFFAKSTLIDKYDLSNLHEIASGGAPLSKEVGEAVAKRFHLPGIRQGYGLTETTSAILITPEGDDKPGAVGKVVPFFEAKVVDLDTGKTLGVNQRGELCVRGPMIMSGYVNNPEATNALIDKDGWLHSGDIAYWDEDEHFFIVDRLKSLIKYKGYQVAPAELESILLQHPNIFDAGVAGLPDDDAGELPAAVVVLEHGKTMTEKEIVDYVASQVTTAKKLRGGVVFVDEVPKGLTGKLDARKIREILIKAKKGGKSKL

Sequence of Follistatin (Homo sapiens) (P19883 whole entry, looked up): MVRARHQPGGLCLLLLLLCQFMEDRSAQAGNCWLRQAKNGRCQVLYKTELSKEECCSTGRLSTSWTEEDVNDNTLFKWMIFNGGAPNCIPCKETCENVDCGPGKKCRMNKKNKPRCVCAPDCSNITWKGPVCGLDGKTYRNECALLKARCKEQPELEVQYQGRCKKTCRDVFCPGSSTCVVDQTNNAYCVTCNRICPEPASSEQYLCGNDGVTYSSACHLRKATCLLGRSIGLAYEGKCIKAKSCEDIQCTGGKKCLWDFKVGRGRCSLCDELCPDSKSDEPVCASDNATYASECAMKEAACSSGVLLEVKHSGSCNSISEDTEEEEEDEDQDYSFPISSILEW
Sequence of Fibroblast growth factor 2 (Homo sapiens) (P09038 whole entry, looked up): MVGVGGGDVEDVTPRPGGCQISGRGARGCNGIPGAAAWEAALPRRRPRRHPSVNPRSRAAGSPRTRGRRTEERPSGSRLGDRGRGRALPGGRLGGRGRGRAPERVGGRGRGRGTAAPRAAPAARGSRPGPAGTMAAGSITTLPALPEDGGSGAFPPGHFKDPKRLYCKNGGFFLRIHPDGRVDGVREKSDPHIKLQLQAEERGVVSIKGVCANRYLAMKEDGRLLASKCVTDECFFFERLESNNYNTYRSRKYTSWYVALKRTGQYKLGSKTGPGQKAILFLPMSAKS
Sequence of Focal adhesion kinase 1 (Homo sapiens) (Q05397 whole entry, looked up): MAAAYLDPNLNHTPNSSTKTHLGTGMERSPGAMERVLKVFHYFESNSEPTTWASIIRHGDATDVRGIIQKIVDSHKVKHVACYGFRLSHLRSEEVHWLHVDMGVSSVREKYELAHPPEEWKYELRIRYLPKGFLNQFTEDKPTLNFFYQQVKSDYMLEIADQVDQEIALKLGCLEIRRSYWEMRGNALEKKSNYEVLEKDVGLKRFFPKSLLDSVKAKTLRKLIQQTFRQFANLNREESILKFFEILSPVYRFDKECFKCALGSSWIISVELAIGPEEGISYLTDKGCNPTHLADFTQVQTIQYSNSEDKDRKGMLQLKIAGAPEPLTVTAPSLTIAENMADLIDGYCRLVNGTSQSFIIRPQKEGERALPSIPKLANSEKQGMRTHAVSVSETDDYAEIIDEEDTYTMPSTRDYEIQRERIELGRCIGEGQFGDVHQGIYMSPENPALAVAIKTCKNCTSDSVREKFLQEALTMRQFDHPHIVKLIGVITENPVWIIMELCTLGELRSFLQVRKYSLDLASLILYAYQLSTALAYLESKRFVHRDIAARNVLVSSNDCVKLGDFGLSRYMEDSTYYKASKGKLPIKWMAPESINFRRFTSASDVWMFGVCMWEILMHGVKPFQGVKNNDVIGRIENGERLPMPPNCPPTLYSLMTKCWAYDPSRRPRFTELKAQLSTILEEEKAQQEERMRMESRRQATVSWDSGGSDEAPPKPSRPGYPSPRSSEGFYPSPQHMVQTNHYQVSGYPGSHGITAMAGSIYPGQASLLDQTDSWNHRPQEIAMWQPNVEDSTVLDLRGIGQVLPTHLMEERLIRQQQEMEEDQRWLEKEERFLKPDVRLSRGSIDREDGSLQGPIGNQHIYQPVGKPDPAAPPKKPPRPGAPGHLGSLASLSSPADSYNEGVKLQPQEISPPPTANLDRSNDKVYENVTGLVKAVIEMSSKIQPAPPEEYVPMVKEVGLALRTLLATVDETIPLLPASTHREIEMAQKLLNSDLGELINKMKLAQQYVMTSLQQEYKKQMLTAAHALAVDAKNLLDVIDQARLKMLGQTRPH

Row | Compound | composite z-score [1] | composite z-score [2] | composite z-score [3] | composite z-score [4] | composite z-score [5] | composite z-score [6] | z-score [7] | composite z-score (Lefty1) | composite z-score [8] | z-score [9]
1 | C=CCN(C(=O)C(c1cccs1)N(C(=O)/C=C\C(=O)O)c1c(Cl)cccc1CO)c1ccc(OC)cc1 (stereo not given) | -1.78 and -1.48 | -1.15 and -0.74 | -0.93 and -0.641 | -1.13 and -0.594 | -2.61 and -1.19 | -2.55 and -1.44 | 1.26 and 1.98 | -2.98 and -2.04 | -0.55 and 0.213 | -1.47 (inactive) and -1.26 (inactive)
2 | CC(C)[Si]1(C(C)C)OCc2cc(C3CC3)nc(CCc3ccccc3)c21 | -0.363 and -0.0162 | -0.868 and 0.316 | -0.177 and -0.249 | -0.582 and 0.111 | 0.0259 and 0.303 | -0.329 and 0.0149 | -0.323 and -1.45 | -0.237 and 0.22 | -0.269 and 0.0131 | -0.324 (inactive) and 0.744 (inactive)
3 | COc1ccc(-c2ccc3c(n2)CCCN3CC(O)CN2CCCc3nc(-c4ccc(Br)cc4)ccc32)cc1 (stereo not given) | 1.33 and 1.2 | 0.601 and 0.387 | 0.665 and 0.748 | 0.572 and 0.757 | 0.922 and 0.796 | 0.6 and 0.609 | 1.45 and 0.555 | 1.02 and 0.514 | 0.557 and 0.333 | -0.254 (inactive) and 0.147 (inactive)
4 | C=C[C@@H](OC)[C@H](O)c1ccc(O)c(F)c1 | -0.709 and -0.462 | -0.912 and -1.26 | -0.746 and -0.838 | -1.11 and -0.58 | -1.18 and -0.404 | -1.39 and 0.0341 | -0.329 and 0.662 | -1.7 and -0.947 | -0.303 and -0.223 | -0.981 (inactive) and -1.3 (inactive)
5 | C=CC[C@@H](O)c1ccc(OCCO)cc1 | 0.7 and -0.687 | 0.301 and -0.59 | -0.595 and -0.79 | -1.34 and -0.494 | 0.716 and -0.517 | -0.418 and -1.58 | 0.856 and 0.491 | -0.146 and -0.805 | -0.455 and 0.763 | -6.43 (inactive) and -6.38 (inactive)
6 | C=CCN(C(=O)C1N(C(C)(C)CO)C(=O)C2C(C(=O)O)C3C=CC21O3)c1ccc(OC)cc1 (stereo not given) | -2.21 and -2.2 | -1.08 and -1.45 | -0.488 and -0.747 | -1.1 and -1.88 | -2.74 and -3.18 | -2.91 and -2.56 | 0.869 and 0.79 | -2.07 and -3.54 | -1.08 and -2.01 | -2.06 (inactive) and -1.09 (inactive)
7 | C=C[C@H](OC)[C@@H](O)c1ccc(OCCO)cc1 | -1.34 and 2.11 | -1.73 and -0.721 | -0.86 and 0.0202 | -2.46 and -1.57 | -1.51 and -0.835 | -1.92 and -0.492 | -0.669 and 0.692 | -2.17 and -1.55 | -2.15 and -0.827 | -0.117 (inactive) and -1.75 (inactive)
8 | CC(CO)N1C(=O)[C@@H]2C3C(=O)OCCC=C[C@H]3OC23C=CCN(CCN2CCOCC2)C(=O)[C@@H]13 (stereo not given in full) | 1.29 and 1.37 | -0.795 and -0.0944 | 0.0101 and 1.02 | -0.288 and 0.15 | 0.319 and -0.0336 | -0.454 and -1.45 | -0.0837 and -0.32 | 0.373 and 0.526 | -0.0856 and 0.329 | -0.272 (inactive) and -0.263 (inactive)
9 | CC(CO)N1C(=O)[C@@H]2C3C(=O)OCCC=C[C@H]3OC23C=CCN(c2ccc(Cl)cc2)C(=O)[C@@H]13 (stereo not given in full) | -1.31 and 1.36 | -1.31 and -0.0543 | 1.69 and 0.156 | -0.697 and 0.363 | -1.49 and 0.33 | -1.73 and -0.68 | 0.931 and 0.848 | -1.49 and 0.213 | -0.0757 and 0.684 | -0.593 (inactive) and -0.731 (inactive)
10 | C[N+](C)(C)CCCCNC(=O)[C@@H]1C[C@@H]2C(=O)N[C@@H](CCCC[N+](C)(C)C)C(=O)N2[C@@H]1c1cccc(OCCO)c1 | 2.73 and 2.55 | 0.905 and -0.426 | -0.791 and -0.306 | -0.355 and 0.553 | 1.54 and 1.48 | 1.94 and 1.9 | 0.725 and 1.07 | 1.73 and 1.55 | 0.284 and 0.68 | -1.56 (inactive) and -1.48 (inactive)
11 | Cc1ccc(S(=O)(=O)N[C@H]2COC(=O)[C@@H](C)COC(=O)[C@H](C)NC(=O)CC=C[C@H]2C)cc1 | -0.293 | -0.336 | -0.295 | -0.343 | 0.162 | 1.09 | 0.637 | 0.72 | -0.634 | -0.402 (inactive)
12 | O=c1n(-c2ccccc2)c(=O)n2n1CC[C@@H]1C(=NOC[C@@H](O)COCc3ccco3)[C@H]3O[C@H]3[C@@H](O)[C@@H]12 | 0.196 and 1.9 | 0.0776 and -0.425 | 0.828 and -0.367 | -0.309 and -0.105 | 1.15 and 0.461 | 1.02 and 0.96 | -0.642 and -0.729 | 1.43 and 0.459 | -0.392 and 0.0106 | 0.0662 (inactive) and -0.214 (inactive)
13 | CCOC(=O)C[C@H]1[C@H](OC(=O)c2ccccc2-c2ccccc2)[C@@H](NC(=O)Cc2ccc(OC)cc2)c2cc(OCCCO)ccc2N1C(=O)Cc1ccc(OC)cc1 | -0.109 and -0.161 | 0.8 and -0.925 | 0.14 and -0.217 | 0.325 and 0.237 | 0.214 and -0.173 | -0.0463 and -0.423 | 1.91 and 0.598 | 0.517 and -0.0509 | 0.484 and -0.261 | -1 (inactive) and 0.591 (inactive)
14 | C=CC[C@@H](O)c1ccc(O)c2ccccc12 | 1.02 and 1.68 | 0.647 and 1.11 | -0.618 and 0.11 | 0.353 and 0.0525 | 1.38 and 1.39 | 1.48 and 1.7 | 0.388 and -0.59 | 1.4 and 1.06 | 0.175 and 0.379 | -2.65 (inactive) and -2.18 (inactive)
15 | CC(C)=NO[C@@H](C)c1cc(-c2c(C)cc(C)cc2C)no1 | 1.01 | -0.705 | 0.0218 | -0.268 | 0.0215 | 0.0248 | -0.114 | 0.0782 | -0.418 | 0.389 (inactive)
